Assay outcomes from PubChem BioAssay.
Pf growth 48h: Primary qHTS for delayed death inhibitors of the malarial parasite plastid, 48 hour incubation | Potency, µM (highest dose often 28.7 µM), for the others: at the top dose activity change, negative = inhibition, hits mostly inhibitors | AID 504832, 2011 | 310,000 compounds, 5.9% hits | P. falciparum luciferase growth in erythrocytes, 48 h; also: potency is read from the fitted curve at half-maximal effect; % is scaled to controls: 0 for no effect and ±100 for the full control effect
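Cell-based growth assay: transgenic P. falciparum expressing firefly luciferase, cultured in red cells within RPMI 1640 containing 0.5% w/v Albumax, 24 mM bicarbonate and gentamycin. A drop in luciferase activity indicates inhibition.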
Pf growth 96h: Primary qHTS for delayed death inhibitors of the malarial parasite plastid, 96 hour incubation; P. falciparum luciferase reporter growth, 96 h; Potency, µM (highest dose often 28.7 µM), for inactives: top-dose activity change, negative = inhibition, hits mostly inhibitors; 320,000 compounds, 6.9% hits; AID 504834, 2011; also: potency is read from the fitted curve at half-maximal effect; % is scaled to controls: 0 for no effect and ±100 for the full control effect
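Readout is luminescence from an integrated firefly luciferase in P. falciparum. Red cells, 2% hematocrit and 0.05% parasitemia final, were cultured with compound through two parasite generations (96 hours) at 37 C, 5% CO2.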
Cycloheximide cs: Cycloheximide Counterscreen for Small Molecule Inhibitors of Shiga Toxin. AID 2314, 2010. 300,000 compounds, 12% hits. max response, %. cell reporter, cycloheximide protein synthesis inhibition counterscreen; in the data active = max response mostly above about 13%, no sharp cut-off; inactive = mostly below about 14%; also: read at 38.3 µM for the half of the compounds with a filed dose; 0% is about no effect
Shiga inhibitor: A qHTS for Small Molecule Inhibitors of Shiga Toxin. AID 2315, 2010. Vero cells, Shiga toxin protein synthesis inhibition reporter. inhibition, % at 38.7 µM. 290,000 compounds, 9.2% hits; in the data active = inhibition mostly above about 28%, no sharp cut-off; inactive = mostly below about 43%; also: 0% is about no effect
MARV entry inh: qHTS for inhibitors of binding or entry into cells for Marburg Virus | Marburg virus pseudotyped entry inhibition, cell reporter | Potency, µM (series often up to 37.8 µM), inactives show top-dose activity change, negative = inhibition, actives largely listed as inhibitors | 300,000 compounds, 1.8% hits | AID 540276, 2011; calls by dose curve; tested in HEK293 cells; also: potency is read from the fitted curve at half-maximal effect; % is scaled to controls: 0 for no effect and ±100 for the full control effect
LASV entry inh: qHTS for Inhibitors of binding or entry into cells for Lassa Virus; Potency, µM (titrated, usually from 37.9 µM), inactives show top-dose activity change, negative = inhibition, usual class: inhibitors; 300,000 compounds, 1.2% hits; Lassa virus pseudotype entry inhibition, cell reporter; calls by dose curve; tested in HEK293 cells; also: potency is read from the fitted curve at half-maximal effect; % is scaled to controls: 0 for no effect and ±100 for the full control effect; nearly all actives have a fitted effect of over 50% in size
Numbers without * were called inactive; ? = inconclusive; . = no result given; [ ] = remark or other dose. In the library only some 19% were active in any assay of this set; here they are far more common. Unless noted, calls follow the shape of the dose curve; as a rule, active = well fitted inhibition curve with a large enough effect; inconclusive = small, poorly fitted or top-dose-only effect, or another doubt; inactive = no such curve, though single readings can be large or run the other way.

SMILES | Pf growth 48h | Pf growth 96h | Cycloheximide cs | Shiga inhibitor | MARV entry inh | LASV entry inh
CCn1c(CNc2nc3ccccc3n2C(C)C)nc2ccccc21 | ? | 12µM* | -1 | -11 | ? | -5%
O=C(CSc1nc(-c2ccccc2)cc(C(F)(F)F)n1)NCc1cccs1 | 0% | -11% | -1 | -5 | ? | ?
Cc1ccc(O)c(CNc2nc3ccccc3n2C(C)C)c1 | 8.3µM* | 15% | -3 | 12 | . | .
O=c1[nH]c(COc2ccccc2)nc2ccccc12 | . | 127% | 25* | 49* | . | .
CN(C)S(=O)(=O)c1cccc(NC(=O)c2cc([N+](=O)[O-])ccc2N2CCCCC2)c1 | 13µM* | ? | . | . | . | .
O=C(C1=C[C@@H](c2ccc(Br)cc2)C[C@@H](OCCCCO)O1)N1CCN(Cc2ccccc2)CC1 | 8.3µM* | 12µM* | -1 | -15 | . | .
CCc1nc(SCC(=O)Nc2ccc([N+](=O)[O-])cc2)n[nH]1 | 29% | -28% | -2 | -10 | -15%[46.1 µM] | -13%[46.1 µM]
O=C(c1cc(-c2ccc(F)cc2)on1)N1CCCC1 | 90% | . | 50* | 66* | ? | ?
CC(Cl)C(=O)Nc1cc(C(F)(F)F)ccc1N1CCOCC1 (stereo not given) | ? | ? | -2 | 19 | ? | 4%
CC1=CC=CC2=NC(=O)CC(C)(C(=O)N(CC(=O)NC(C)C)C3CCCC3)N12 (stereo not given) | -1% | -4% | -3 | -11 | 16% | 32%[14.3 µM]
Cc1noc(C)c1S(=O)(=O)Nc1ccc(C(=O)N2CCc3ccccc3C2)cc1 | 11% | ? | -3 | -6 | 12% | 21%
C#CCN(C)CC/C=C1\c2ccccc2CSc2ccccc21 | 13µM* | ? | 1 | 13 | ? | -5%
Cc1nc2cc(NC(=O)NC(C)(C)C)ccc2n1C | 0% | 10% | 18* | 34 | . | .
Cc1ccc(CN2CC(C(=O)Nc3cc(C)ccn3)CC2=O)cc1 (stereo not given) | 86% | 137% | . | . | ? | -18%
COC(=O)c1nc(-c2ccccc2)nc(-c2ccccc2)c1C(=O)OC | . | . | . | . | -15%[46.1 µM] | 15%[46.1 µM]
COCCN(C(=O)CSc1nc(-c2ccccc2)cn1N)c1c(N)n(Cc2ccccc2)c(=O)[nH]c1=O | ? | 3% | . | . | 3% | -1%
CS(=O)(=O)N1CCN(c2ccc(NC(=O)c3cc4ccccc4o3)cc2)CC1 | 64% | 88% | 19* | 21 | . | .
COC(OC)c1ccnc(-c2ccc(OC(C)=O)cc2)n1 | 28% | 125% | 22* | 50 | 13%[46.1 µM] | 14%[46.1 µM]
COc1ccc(N2CCN(C(=O)c3ccc4c(=O)n(CCc5ccc(OC)c(OC)c5)c(=O)[nH]c4c3)CC2)cc1 | ? | 47% | 9 | -14 | 11µM* | -26%
CCOC(=O)c1c(NC(=O)c2ccccc2C)sc2c1CCCC2 | . | . | . | . | 12%[46.1 µM] | 5%[46.1 µM]
Cc1ccc(C)c(N(CC(=O)NC2CCCCC2)C(=O)c2snc(C(N)=O)c2N)c1 | ? | -2% | -4 | -7 | ? | -16%[46.1 µM]
COc1ccc(C2=NN(C(=O)CSc3nc(=O)n4cc(C)ccc4n3)C(c3ccc(C)cc3)C2)cc1 (stereo not given) | ? | 8.3µM* | . | . | ? | -25%
Cc1cc2c(cc1S(=O)(=O)N1CCN(c3cccc(C)c3C)CC1)OCCN2C | ? | ? | 2 | -2 | . | .
CC(C)C1Nc2ccc(S(=O)(=O)N3CCOCC3)cc2NC1=O (stereo not given) | 14% | 11% | 1 | -6 | -11%[46.1 µM] | -25%[46.1 µM]
CN(C)CCC1(C2=CCCC2)CC/C(=C/c2ccc(Cl)cc2)C1=O (stereo not given) | . | . | . | . | ? | 13µM*
SMILES | Pf growth 48h | Pf growth 96h | Cycloheximide cs | Shiga inhibitor | MARV entry inh | LASV entry inh
CCC(C)(C)NC(=O)Cc1ccc(F)cc1 | 3% | 43% | 1 | -12 | 11%[46.1 µM] | -1%
Cc1ccc(-c2csc3ncn(-n4c(C)ccc4C)c(=O)c23)o1 | 13µM* | 0.74µM* | 4 | 5 | -4% | -2%
Cc1nc2nc(C)c(CCC(=O)NCCCN3CCN(c4cccc(Cl)c4)CC3)c(C)n2n1 | ? | -8% | -7 | 16 | -13% | 9%
O=C(CSC1=NCCS1)Nc1ccc(F)cc1 | 4% | -1% | 4 | -4 | ? | -8%[46.1 µM]
COC(=O)c1c(C)oc2ccc(N(C(=O)c3ccncc3)S(=O)(=O)c3ccc(OC)cc3)cc12 | . | . | . | . | ? | -27%[46.1 µM]
Cc1cccc(S(=O)(=O)c2c(N)n(Cc3ccco3)c3nc4ccccc4nc23)c1 | 8.3µM* | -16% | -7 | -10 | -29% | -17%
O=C1NN(c2ccccc2)C(=O)/C1=C\c1cccn1-c1ccc(Cl)c([N+](=O)[O-])c1 | . | 52% | -5 | -17 | 11µM* | ?
CN(C(=O)C1CCCN(c2ncnc3c2nc2n3CCCCC2)C1)c1cccc(Cl)c1 (stereo not given) | 2.9µM* | -3% | 3 | -6 | -29%[46.1 µM] | ?
CCNC(=S)NNC(=O)c1cc(-c2ccc(OCC)cc2)nc2ccccc12 | ? | 2% | -12 | -26 | ? | 1.2µM*
Cc1sc2c(c1C)C(=O)NC(c1ccccc1F)N2 (stereo not given) | 63% | 102% | 31* | 100* | ? | 23%[46.1 µM]
S=C(NCc1ccco1)NC1CCCc2ccccc21 (stereo not given) | -28% | ? | 2 | -9 | ? | 1%
COc1cc(Cl)nn(-c2ccccc2)c1=O | 12% | -21% | 3 | 16 | ? | -6%
O=C(CCc1nnc(CCCCc2ccccc2)o1)NCCCc1cccnc1 | -5% | 2% | 25 | 4 | -21%[46.1 µM] | 0%
O=C(c1ccc2oc(CCCc3ccccc3)nc2c1)N1CCCC(CCCO)C1 (stereo not given) | -9% | ? | 30* | 47* | . | .
COC(=O)CN1C(=O)C(O)(CC(=O)c2ccc(Br)cc2)c2ccccc21 (stereo not given) | . | 2% | -5 | -16 | . | .
O=C(CCc1nnc(C2CCCCC2)o1)N1CCN(C2CCCCC2)CC1 | 26% | -15% | -2 | -5 | 26%[46.1 µM] | 14%
O=C(NNC(=O)C12CC3CC(CC(C3)C1)C2)c1cnccn1 | ? | ? | -1 | -19 | -14% | 7%
O=C(Cc1ccc(Cl)cc1)N1CCN(c2ccccc2)CC1 | 2%[0.00184 µM] | 54% | 31* | 63 | . | .
COC(=O)/C(=C\c1c(OC)cc(OC)cc1OC)C(=O)c1ccc2c(c1)OCO2 | . | . | -5 | -1 | . | .
O=C(Cc1ccccc1)Nc1ccc(Br)c(Cl)c1 | 48% | 154% | 21* | 25* | -22% | 11%
O=C(CN(c1ccc(F)cc1)S(=O)(=O)c1ccccc1)NCCSC1CCCCC1 | 6.6µM* | ? | 1 | -10 | -37% | ?
c1ccc(CCc2nn3c(Cc4ccccc4)nnc3s2)cc1 | ? | -5% | 8 | -11 | 10% | ?
O=C(NCC(c1ccco1)N1CCCCC1)c1ccc(COc2ccccc2)cc1 (stereo not given) | ? | 2.9µM* | . | . | ? | ?
CCOC(=O)c1c(C)nc2c(c1C)/C(=N/O)CC(C)(C)C2 | . | ? | -2 | 17 | ? | -15%
COc1ccc(C(=O)COC(=O)c2cc([N+](=O)[O-])ccc2N2CCOCC2)c(OC)c1 | -8% | 2% | . | . | 2.2µM* | -11%
CCn1c(=N)c(C(=O)NCc2ccccc2)cc2c(=O)n3cc(C)ccc3nc21 | . | . | . | . | ? | -21%[46.1 µM]
COc1ccc(NC(=O)C2=NN(C3CCS(=O)(=O)C3)C(=O)CC2)cc1S(N)(=O)=O (stereo not given) | . | . | . | . | 17% | 29%
